TEAD-YAP block: TEAD-YAP interaction inhibition; HEK-TIYL cells, TEAD-Gal4/YAP UAS-luciferase luminescence; inhibition, % at 9.12 µM; 640,000 tested, 1.4% active; in the data active means inhibition above about 32%;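 further: 0% = median of test compound wells and 100% = reference inhibitor wells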
MITF primary: human MITF inhibition, primary screen | O75030 | AlphaScreen MITF homodimerization, bead proximity signal | AID 1259374 | inhibition, % at 2.6 µM | 650,000 tested, 0.91% active; in the data active means inhibition above about 50%;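 further: 0% = vehicle wells with protein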
GPR151 ag: activates the human receptor GPR151; PathHunter beta-arrestin GPR151 cells, luminescence; activation, % at 11.2 µM; 650,000 tested, 1% active; in the data active means activation above about 4.9%;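 further: 0% = median of compound wells and 100% = cells with positive control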
FBW7 act: human FBW7 E3 ligase activation, primary screen; Q969H0; normalized activity (activation), % at 26.1 µM; AlphaScreen FBW7–phospho-cyclin E peptide binding, activator screen; 650,000 tested, 0.13% active; AID 1259310; in the data active means normalized activity above about 1.9%;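 further: purified mutant Fbw7 with reduced substrate affinity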
Target sequence (Q969H0 whole entry, looked up): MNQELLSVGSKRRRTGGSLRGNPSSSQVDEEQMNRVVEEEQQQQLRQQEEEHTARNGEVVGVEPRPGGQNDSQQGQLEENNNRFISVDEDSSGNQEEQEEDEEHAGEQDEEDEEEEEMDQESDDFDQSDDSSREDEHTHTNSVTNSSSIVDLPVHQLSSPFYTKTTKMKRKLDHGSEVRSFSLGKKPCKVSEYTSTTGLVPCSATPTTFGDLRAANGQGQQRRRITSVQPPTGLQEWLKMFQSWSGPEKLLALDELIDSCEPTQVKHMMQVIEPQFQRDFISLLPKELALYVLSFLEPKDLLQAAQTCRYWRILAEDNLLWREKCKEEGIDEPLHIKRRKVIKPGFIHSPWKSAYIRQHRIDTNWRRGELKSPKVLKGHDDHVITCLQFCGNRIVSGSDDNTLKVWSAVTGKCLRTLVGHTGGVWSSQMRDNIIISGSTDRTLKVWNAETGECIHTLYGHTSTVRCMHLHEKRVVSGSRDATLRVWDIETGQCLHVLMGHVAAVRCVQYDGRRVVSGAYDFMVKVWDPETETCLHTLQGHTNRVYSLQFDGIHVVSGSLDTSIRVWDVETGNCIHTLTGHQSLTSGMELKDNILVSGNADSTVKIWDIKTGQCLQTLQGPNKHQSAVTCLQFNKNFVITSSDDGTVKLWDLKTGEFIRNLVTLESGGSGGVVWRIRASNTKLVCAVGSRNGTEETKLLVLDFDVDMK
GPR151 conf act: human GPR151 activation, confirmation screen | shares compounds with GPR151 ag | GPR151 PathHunter beta-arrestin cells, luminescence, 90 min; % of EA-reagent control over plate median | activation, % at 11.2 µM | 6,700 tested, under 10 active;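 active means mean percent activation across replicates above the confirmation screen cutoff of 4.91%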
GPR119 ag: counter-screen for GPR151 activators: effect on human GPR119; activation, % at 11.2 µM; GPR119 PathHunter beta-arrestin cells, luminescence, 90 min; 0 = compound-well median, 100 = enzyme-acceptor control; AID 1508611; 6,700 tested, 0.3% active; shares compounds with GPR151 ag;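 active means mean percent activation in the counterscreen above 29.09%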;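 further: counterscreen on off-target GPR119 to flag nonselective hits from the GPR151 activator screen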
* hit, by the source's call; x = no result shown; ! = not confirmed by another sample. Only some compounds are listed: those with a hit (about 3.5% of all), similar ones and a draw of the others.

SMILES	TEAD-YAP block	MITF primary	GPR151 ag	FBW7 act	GPR151 conf act	GPR119 ag
CCOC(=O)c1sc(NC(=O)C2CC2)nc1C	7.9	-5.3	13.1*	0.1	1.4	5.5
Cc1ccn2cc(-c3ccc([N+](=O)[O-])cc3)nc2c1	-1.0	10.6	-4.2	0.3	x	x
O=C(CN(Cc1ccccc1)S(=O)(=O)c1ccc(Br)cc1)Nc1ccccc1Cl	-2.1	-4.6	6.0*	0.1	0.8	3.5
Cc1nc2ccccc2c(=O)n1-c1ccc(N2CCOCC2)c(C(F)(F)F)c1	8.9	-4.9	5.9*	-0.1	1.2	-3.6
COc1ccc(N2CCN(C(c3ccccc3F)c3nnnn3Cc3ccco3)CC2)cc1 (stereo not drawn)	-2.9	12.1	-0.1	-0.1	x	x
Cc1cc(C)cc(OCC(=O)Nc2ccccn2)c1	-42.3	9.8	-0.7	-0.1	x	x
COC(=O)C1=C(O)/C(=C\c2cc(C)n(-c3cc(Cl)ccc3C)c2C)N=C1C	0.0	-12.5	-0.3	0.1	x	x
O=C(NCc1ccccc1Cl)c1nnc(-c2ccncc2)o1	0.2	-2.6	1.3	-0.6	x	x
CCCCC[C@H](O)/C=C/[C@@H]1[C@@H](C/C=C\CCCCO)[C@@H](O)C[C@H]1O	x	2.0	2.4	x	x	x
COc1ccc(Cl)cc1NC(=O)CN1CCC(n2nnc3ccccc32)CC1	-23.0	14.4	5.3*	-0.1	-0.1	-2.2
COc1ccc(C(=O)NC(C)(C)CC(C)(C)C)cc1[N+](=O)[O-]	-9.7	11.3	6.6*	0.2	0.3	-0.1
N#Cc1ccsc1NC(=O)c1ccccc1Cl	1.4	8.7	0.0	0.1	x	x
COc1ccc(/C=C2\C=C(c3ccccc3)N(c3ccccc3)C2=O)cc1	-47.5	3.5	1.1	-0.1	x	x
COc1ccc(/C(N)=N/OC(=O)COc2ccc(Br)cc2)cc1OC	-3.9	-5.0	0.9	-0.1	x	x
Cc1ccc(Sc2ccc3noc4c3c2C(=O)c2ccccc2-4)cc1	0.5	8.9	10.5*	0.1	-1.4	-13.9
O=C(CSc1ccc(F)cc1)Nc1nc(-c2ccc(F)cc2)cs1	12.4	2.8	7.7*	0.3	-1.9	11.6
CNc1ccccc1C(=O)OCC(=O)Nc1ccc(C#N)cc1	-11.1	-8.2	-0.6	0.3	x	x
O=[N+]([O-])c1ccc(CSC2=NCCN2S(=O)(=O)c2ccccc2)cc1	0.6	24.4	5.1*	1.4	0.6	-1.0
CN1CCN(C2=Nc3c(Cl)cc(Cl)c4cccc2c34)CC1	-9.8	-1.8	11.8*	-0.1	1.4	-0.8
COc1cccc(C(Nc2cc(C)ccn2)c2ccc3cccnc3c2O)c1 (stereo not drawn)	80.4*	31.6	5.1*	-0.2	-0.3	-0.4
COCCNC(=O)c1ccc(CN2CCC(Cc3ccccc3)CC2)cc1	11.2	-15.6	5.0*	-0.1	-0.5	1.0
Cc1cccc(-n2cnc3cc(C(=O)NCc4ccc5c(c4)OCO5)ccc32)c1	4.5	14.9	7.0*	0.0	-0.9	-6.6
O=C(Nc1ccc(-c2cn[nH]c2)cc1OCCN1CCCC1)OCc1ccccc1	-2.2	2.9	-1.2	-0.4	x	x
Cc1nc(C)c(C(=O)N(c2ccc(F)cc2)C(C(=O)NC(C)(C)C)c2ccncc2)s1 (stereo not drawn)	5.1	13.3	-0.7	0.2	x	x
CN1CCN(c2ccccc2NC(=O)Cc2ccc(Cl)cc2)CC1	-8.6	-0.5	6.1*	0.0	-0.3	1.5
SMILES	TEAD-YAP block	MITF primary	GPR151 ag	FBW7 act	GPR151 conf act	GPR119 ag
CC(C)c1ccc(OCC(=O)O/N=C(\N)c2cccc([N+](=O)[O-])c2)cc1	-3.6	-10.9	16.0*	-0.3	-0.1	-7.1
O=C(Cc1ccccc1)Nc1ccc([N+](=O)[O-])cc1Cl	-1.7	3.1	0.0	-0.1	x	x
COc1ccc(NC(=O)Nc2nnc(SCc3ccc(F)cc3)s2)cc1	-9.2	3.5	1.2	-0.2	x	x
Cc1ccc(NC(=O)COc2ncnc3ccc(Br)cc23)cc1[N+](=O)[O-]	0.6	10.7	3.4	-0.1	x	x
Cc1nn(C)c(C)c1-c1nc2c(NCc3cccnc3)ncnc2n1C(C)C	-4.0	11.9	7.1*	0.6	-0.8	-12.7
COc1cc(OC)cc(C(=O)Nc2ccc(N3CCCC3=O)c(C)c2)c1	19.7	12.0	-10.5	0.5	x	x
COc1ccc(CNCC2CCCCC2)cc1	-5.5	18.0	-1.5	-0.2	x	x
COc1ccc(/C=C2/SC(N)=NC2=O)c(OC)c1	4.9	9.8	-0.5	0.0	x	x
O=C1CCCN1CCn1cnc2c(Nc3ccc(Oc4ccccc4)cc3)nc(N3CCc4ccccc4C3)nc21	10.7	-5.6	1.9	-0.1	x	x
COc1ccc(N=c2scc(-c3ccccc3)n2CCO)cc1	-24.3	-2.7	2.1	-0.1	x	x
COc1ccc2c(c1)OC(C)CN(CC(=O)NCC(c1ccncc1)N1CCOCC1)C2 (stereo not drawn)	3.1	7.1	-1.2	0.0	x	x
O=C(OCc1cccc([N+](=O)[O-])c1)c1cc(Cl)ccc1O	18.8	-9.7	7.2*	-0.4	0.3	-3.3
CCOC(=O)C1CCN(C(=O)/C(=C/c2cccc([N+](=O)[O-])c2)c2ccccc2)CC1	-0.9	11.7	8.7*	-0.3	-0.4	-12.9
CCN1CCN(c2cc(NCCCO)c([N+](=O)[O-])c3nonc23)CC1	7.1	8.0	-0.7	-0.1	x	x
COc1ccc(C(=O)N2CCN(S(=O)(=O)c3cc4c5c(c3)CCC(=O)N5CCC4)CC2)cc1	6.5	2.4	5.7*	-0.1	-0.1	-0.1
CC1CCN(c2c(NCc3ccc(C(=O)NCCc4ccccc4)cc3)c(=O)c2=O)CC1	-9.5	2.5	5.2*	-0.3	0.7	-8.5
COC(=O)C1=C(C)N(C)C(C)=C(C(=O)OC)C1c1ccc(F)c(Br)c1	3.8	3.3	5.2*	0.1	-0.2	4.7
N#Cc1ccccc1OCC(=O)N1CCOCC1	4.8	9.3	5.5*	0.0	-0.3	1.8
CC(=O)N1CC(C)Sc2cc(S(=O)(=O)NCc3ccc4c(c3)OCO4)ccc21 (stereo not drawn)	1.4	4.8	5.1*	0.2	0.8	-4.4
O=C(COC(=O)/C=C/c1ccco1)NC1CCCCCCC1	6.0	17.8	3.1	0.2	x	x
Cc1nc2sccn2c(=O)c1S(=O)(=O)N1CCC(Cc2ccccc2)CC1	-4.5	4.6	6.2*	0.1	0.2	0.2
CCCCC1=CC2=CC(=O)C(C)(OC(=O)CCc3ccccc3)C(=O)C2=CO1 (stereo not drawn)	x	3.1	8.4*	-0.1	0.1	4.1
